From PubChem BioAssay
Bead autofluor: counter-screen for toxin protease inhibitors: compound fluorescence | compound autofluorescence counterscreen, microsphere flow cytometry; stronger effect = higher value | fluorescence intensity (no concentration beside the values) | hit rate 3.1% among 360,000; in the data active = fluorescence intensity above about 16000; inconclusive = no clear call, values can overlap the other calls
BoNT-F LC inh: blocks Botulinum neurotoxin F light chain protease; Multiplex microsphere protease cleavage assay, flow cytometry; inhibition, % at 10 µM; hit rate 0.22% among 360,000; in the data active = inhibition above about 35%, passing the limit was not always enough; inconclusive = no clear call, values can overlap the other calls; also: plate controls were buffer without enzyme for full effect and enzyme alone for no effect
Anthrax LF inh2: blocks Bacillus anthracis lethal factor protease. P15917. inhibition, % at 10 µM. hit rate 0.12% among 360,000. multiplex microsphere protease cleavage assay, LF; also: plate controls were buffer without enzyme for full effect and enzyme alone for no effect
Target sequence (P15917 whole entry, looked up): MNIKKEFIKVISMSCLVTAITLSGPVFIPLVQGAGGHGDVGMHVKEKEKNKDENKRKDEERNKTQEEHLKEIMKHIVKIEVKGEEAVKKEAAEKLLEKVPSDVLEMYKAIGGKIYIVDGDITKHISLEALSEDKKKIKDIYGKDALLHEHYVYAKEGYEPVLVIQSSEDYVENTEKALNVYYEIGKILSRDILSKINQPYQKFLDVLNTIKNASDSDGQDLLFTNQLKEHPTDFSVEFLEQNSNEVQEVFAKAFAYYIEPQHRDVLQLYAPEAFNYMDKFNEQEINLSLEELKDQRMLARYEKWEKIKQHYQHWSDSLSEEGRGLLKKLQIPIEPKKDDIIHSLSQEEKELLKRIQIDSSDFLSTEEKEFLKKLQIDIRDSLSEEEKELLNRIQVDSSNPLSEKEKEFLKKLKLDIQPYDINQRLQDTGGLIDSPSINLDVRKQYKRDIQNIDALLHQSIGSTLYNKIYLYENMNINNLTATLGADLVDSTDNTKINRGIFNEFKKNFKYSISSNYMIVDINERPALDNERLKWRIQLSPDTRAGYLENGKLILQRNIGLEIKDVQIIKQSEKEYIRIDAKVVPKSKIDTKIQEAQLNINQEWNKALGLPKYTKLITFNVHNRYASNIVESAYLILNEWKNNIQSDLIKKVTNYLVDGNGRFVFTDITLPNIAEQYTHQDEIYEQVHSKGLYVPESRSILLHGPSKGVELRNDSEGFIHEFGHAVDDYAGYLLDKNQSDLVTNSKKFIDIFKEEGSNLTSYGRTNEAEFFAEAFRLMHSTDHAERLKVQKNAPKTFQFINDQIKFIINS
PriA SSB inh: K. pneumoniae PriA-SSBct interaction inhibition | AlphaScreen SSBct-PriA binding, biotinylated peptide | inhibition, % at 33 µM | hit rate 0.6% among 430,000; in the data active = inhibition mostly above about 37%, no sharp cut-off; inactive = mostly below about 20%;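 also: plate controls were negative control peptide for no effect and reference peptide for full effect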
BoNT A protease: BoNT A light chain protease inhibition; inhibition, % at 10 µM; hit rate 0.17% among 360,000; multiplex microsphere protease substrate cleavage, flow cytometry; also: plate controls were buffer without enzyme for full effect and enzyme alone for no effect
An asterisk follows results filed as active; ? = inconclusive; . = not tested or not shown; ! = not active in a repeat. A selection: hits, their analogues and other compounds. The true share with any hit is near 3.1%. Rule as the data show it, unless noted: active = inhibition above about 30%; inconclusive = no clear call, values can overlap the other calls; inactive = below that.

SMILES	Bead autofluor	BoNT-F LC inh	Anthrax LF inh2	PriA SSB inh	BoNT A protease
CN1CCN(C2=C(Cl)C(=O)C(c3cnc(N4CCCCC4)s3)=C(Cl)C2=O)CC1	19751*	-22.9	-8.0	-0.3	4.4
CCCCOc1ccc(C(=O)Nc2ccc3c(c2)N(C(=O)c2ccco2)CC3)cc1	.	.	.	-1.0	.
Cn1cccc1-c1noc(CNC(=O)c2cccc(-n3cccn3)c2)n1	.	.	.	16.0	.
Cc1c(NC(=O)C(C)OC(=O)C(NC(=O)c2ccco2)C(C)C)c(=O)n(-c2ccccc2)n1C (stereo not given)	22112*	2.8	-1.9	-15.6	?
O=C(CSc1ccc(-c2ccccn2)nn1)NCc1ccccc1	4651	3.0	1.6	50.0*!	-0.4
Cn1c(-c2ccc(F)cc2)cnc1NCc1cccc(F)c1	4025	4.3	-1.2	-1.5	-0.4
CCOC(=O)C1CCCCN1Cc1ccccc1C(F)(F)F (stereo not given)	17635*	4.2	-3.6	-18.8	5.1
CC1(C)NC(C)(C)C(O)(C(N)=O)C1=O (stereo not given)	23198*	-1.2	-2.1	1.4	-1.5
COc1ccccc1Nc1nc(-c2ccccn2)cs1	.	.	.	26.2	.
O=C(CCc1csc(NC(=O)c2ccco2)n1)Nc1ccc2c(c1)OCCO2	.	.	.	-10.0	.
CC(C)c1ccccc1N1CC(C(=O)O)CC1=O (stereo not given)	21241*	0.9	-13.7	-0.5	1.5
CC(C)S(=O)(=O)Nc1ccc2c(c1)CN(C(=O)C1CC1)CC2	.	.	.	-6.0	.
COc1ccc(N(CC(=O)NCc2ccco2)S(=O)(=O)c2ccc(OC)c(OC)c2)cc1	22427*	5.0	-2.6	1.6	?
O=C(NCCc1ccccc1)c1cnc(Cl)c(Cl)c1	2953	5.0	35.3*	2.0	-0.2
COCCN(Cc1ccoc1)C(=O)c1nc2ccccc2s1	.	.	.	6.0	.
CN1CCN(c2nc3nonc3nc2N2CCN(C)CC2)CC1	3344	-2.7	-1.8	-30.3	-0.6
C=CCn1c(SCC(=O)Nc2cccc3ccccc23)nc(O)c(CC)c1=O	10737	11.3	-4.8	-4.5	1.1
FC(F)Sc1nnc(-c2cccs2)n1-c1ccccc1	19168*	0.6	1.9	4.6	1.3
O=C(NCCn1cccc1)c1cccc(Oc2ccccn2)c1	.	.	.	7.0	.
Cc1c(NC(=O)C(C)OC(=O)CCc2ccccc2)c(=O)n(-c2ccccc2)n1C (stereo not given)	4025	-1.1	-2.4	-9.1	-0.7
CCN(CC)C(=O)c1ccc2c(c1)C1C(Cl)C(Sc3ccccc3[N+](=O)[O-])CC1C(C(=O)O)N2 (stereo not given)	3187	?	?	63.6*	?
CC(=NNC(=S)Nc1ccccc1)c1ccccn1	4583	11.0	11.7	.	2.6
CC(=O)SCC(=O)Nc1nc2ccc(F)cc2s1	.	.	.	-14.0	.
COc1ccc(C(=O)NC(=S)Nc2nc(C)c(C(=O)N(C)C)s2)cc1	8423	-0.5	1.4	-10.6	-0.6
Cc1cc(C)n(CC(C)NCc2cn[nH]c2-c2ccc(C)c(C)c2)n1 (stereo not given)	28071*	13.0	-4.4	-16.1	-5.2
SMILES	Bead autofluor	BoNT-F LC inh	Anthrax LF inh2	PriA SSB inh	BoNT A protease
Cc1ccc(N2C(=O)NC(=O)C3(Cc4ccccc4N4CCN(c5ccccc5)CC43)C2=O)cc1 (stereo not given)	19868*	8.9	-9.8	-15.4	5.9
CCOC(=O)c1ccccc1NC(=O)COc1ccc(-c2nnc(C)o2)cc1	.	.	.	-11.0	.
Cc1ccc(-n2nc3c(c2NC(=O)c2c(-c4ccccc4Cl)noc2C)CS(=O)(=O)C3)c(C)c1	23658*	-3.2	-1.7	-1.0	?
Cn1c(=O)c2c(=O)cc[nH]c2n(C)c1=O	.	.	.	-6.0	.
COc1ccc(NC(=O)CSc2nnc(-c3ccc(C)cc3)n2N)cc1	9474	-4.6	-2.6	-9.1	-0.3
O=C(NCCO)C1(c2ccc(Cl)cc2)CCCC1	24150*	-2.3	-2.4	-5.9	-2.0
CS(=O)(=O)N1CCC(C(=O)N(Cc2cccnc2)c2nc3c(F)cccc3s2)CC1	.	.	.	1.0	.
CCCOc1ccc(S(=O)(=O)Nc2ccc3c(c2)C(=O)N(C)CCO3)cc1C	.	.	.	3.0	.
CCOc1ccc(S(=O)(=O)NCCC2=CCCCC2)c2ccccc12	24639*	-4.2	-1.5	-18.1	?
COc1ccc(Cl)cc1C(=O)NCCn1ncccc1=O	.	.	.	-13.0	.
CCn1ccnc1CNC(=O)c1cc(COc2ccc(OC)c3ccccc23)on1	.	.	.	67.6*	.
Cc1ccc(C(=O)Nc2ccc(S(=O)(=O)N3CCCC3)cc2)o1	5745	-2.6	0.2	7.9	0.9
CCOC(=O)c1ccc2c(c1)sc(=NC(=O)c1ccc(Br)s1)n2C	.	.	.	-3.0	.
O=C(CSc1ncnc2c1oc1ccccc12)Nc1cccc(F)c1	4331	0.2	-6.0	-5.5	-0.6
CCOc1ccc(NC(=O)Cn2cc(C(=O)c3ccco3)c3ccccc32)cc1	16382*	10.7	-14.1	-16.4	14.1
COc1ccc(S(=O)(=O)Nc2c(C)n(C)n(-c3ccccc3)c2=O)cc1Br	3820	-6.7	-10.1	-7.8	-2.2
COc1cc(OC)c2c(-c3ccccc3)cc(=O)oc2c1C(CCN1CCN(c2ccccc2)CC1)c1ccc(N(C)C)cc1 (stereo not given)	3669	-9.6	-7.2	55.0*	0.1
O=C(Nc1nc2c(s1)CN(C(=O)c1ccc(-n3cccc3)cc1)CC2)C1CCC1	.	.	.	10.0	.
Cc1ccc(-c2cc(-c3ccc4c(c3)OCO4)c(C#N)c(N)n2)o1	9215	-6.1	3.7	10.7	1.2
COc1ccc(Nc2oc(COc3ccc(Cl)cc3)nc2C#N)cc1	4659	6.2	-7.7	41.4*	-0.6
O=C(CN(c1ccc(F)cc1)S(=O)(=O)c1ccc2c(c1)OCCO2)NCc1ccc2c(c1)OCO2	.	.	.	43.9	.
Cc1nn(Cc2ccc(F)cc2)c(C)c1NC(=O)c1cnn2c1NC(c1cccs1)CC2C(F)(F)F (stereo not given)	22509*	2.3	-1.2	-2.1	2.5
O=c1[nH]c(CN2CCN(C/C=C/c3ccccc3)CC2)nc2ccccc12	21675*	-1.8	1.4	-8.4	?
CCOc1ccc2nc(N(CCN(C)C)C(=O)c3ccc4c(c3)CCCC4)sc2c1	.	.	.	54.5*!	.
CCCCn1c(O)c(C(C)=NCCCN(CC)CC)c(=O)[nH]c1=O	23379*	-4.1	-3.1	2.8	0.5
SMILES	Bead autofluor	BoNT-F LC inh	Anthrax LF inh2	PriA SSB inh	BoNT A protease
CCc1c(C)sc(NC(=O)c2cc(-c3cc(OC)ccc3OC)on2)c1C#N	21969*	5.7	-1.6	-11.4	4.2
COc1cc(CNCCCN2CCOCC2)cc(Br)c1OCC(=O)N1CCCCC1	18727*	12.9	2.8	-12.7	10.2
O=c1c2c3c(sc2n2cnnc2n1CCc1ccccc1)CCCC3	16649*	-2.3	-4.4	-0.5	-1.5
CN(C)CCCn1cnc2c(c1=N)C(c1ccccc1)c1ccc3ccccc3c1O2 (stereo not given)	3754	-11.7	7.0	51.0*	-0.6
O=C(Cn1cc(-c2nnc(-c3ccco3)o2)c2ccccc21)N1CCOCC1	.	.	.	-11.0	.
O=C(CCS(=O)(=O)c1ccccc1)Nc1nc(-c2ccccn2)cs1	5917	-10.9	-8.5	33.7	-1.8
CCc1nnc(NC(=O)c2nnn(-c3cc(C)ccc3Cl)c2C)s1	.	.	.	-10.0	.
COc1cc2c(cc1OC)CN(C(=O)CCCN1C(=O)c3ccccc3C1=O)CC2	22299*	-1.9	-1.8	-1.5	?
O=S(=O)(NCCC(O)c1ccsc1)c1cccc(C(F)(F)F)c1 (stereo not given)	.	.	.	30.0	.
COc1cc(-c2nnc(SCc3cc(=O)oc4cc(O)c(O)cc34)o2)cc(OC)c1OC	21137*	6.5	-5.6	7.3	7.9
CC(NC(=O)CCC(=O)N1CCCCCC1)c1ccccc1 (stereo not given)	4180	36.0*	-1.8	-7.1	1.1
Cc1ccc2sc(N(CCCN(C)C)C(=O)c3ccc(S(=O)(=O)N4CCCCCC4)cc3)nc2c1C	4789	-3.7	-2.3	17.1	3.7
O=C(N/N=C/c1ccco1)c1cnccn1	6210	-7.1	-2.8	.	-0.9
